In the library only some 4.3% were active in any assay of this set; here they are far more common.
esBAF inh: inhibitors of esBAF chromatin remodeling in mouse ES cells | Bmi1-luciferase knock-in reporter, 24 h; 100% = twice the neutral-well signal | reporter increase, % at 12.5 µM | 2% of 350,000 active | AID 602393; in the data active = activation above about 40%; inconclusive = no clear call, values can overlap the other calls;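 also: 0% = median of the plate's neutral control wells and 100% = double that signal; a rise in the Bmi1 reporter signal indicates esBAF inhibition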
HSF1 inhib: HSF1 inhibition; NIH3T3-HGL HSE-luciferase, MG132-induced, luminescence 8 h; active compounds read low; activity change, negative = inhibition, % at 7.5 µM (by protocol); 0.77% of 300,000 active; AID 2098;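 active = more than half of replicate wells show activity change below -50%, luminescence cut by over half; inconclusive = some wells, but at most half, below -50%; inactive = no replicate well below -50%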;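 also: luciferase reports HSF-1 transcriptional activity via heat shock element; 0% = median of DMSO wells and -100% = zero luminescence signal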
Wnt act: activates Wnt/beta-catenin signaling in a reporter cell assay; activator, plate reader; activation, % at 9.35 µM; 1.2% of 300,000 active; in the data active = activation above about 30%, passing the limit was not always enough; inconclusive = no clear call, values can overlap the other calls;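 also: 0% = neutral control wells and 100% = positive control wells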
SMARCA2 act: activators of SMARCA2 function. MG213 cells, MMTV-luciferase reporter, dexamethasone, overnight. activation, % at 9.1 µM. 1% of 370,000 active. AID 652017; in the data active = activation above about 7.8%;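 also: 0% = vehicle wells and 100% = reference activator wells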
MITF act: activators of MITF-driven TRPM1 promoter activity in SK-MEL-5 cells; SK-MEL-5 TRPM1-promoter luciferase, 24 h; % of positive control, neutral wells = 0; activation, % at 12.5 µM; 0.75% of 300,000 active;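 active = mean activation of at least 80% with every replicate also reaching 80%; inconclusive = mean reaches 80% but some replicate falls short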;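 also: 0% = neutral control wells and 100% = parthenolide positive control wells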
HSF1 activator: increases HSF-1 driven luciferase reporter signal. NIH3T3-HGL HSF-1 luciferase reporter, MG132, 8 h; 100% = twice DMSO control signal. activation, % at 9 µM. 1.7% of 300,000 active;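 active = mean replicate activation of at least 50% with a set share of replicates each reaching 50%; inconclusive = only one of those two conditions met; inactive = mean below 50% and too few replicates reaching it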;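 also: 0% = median of the neutral control wells and 100% = twice that signal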
* marks the source's active call; other numbers are inactive results.

For Cc1ccc2oc(-c3cccc(NC(=O)C4CCCO4)c3)nc2c1 (stereo unspecified) the results were esBAF inh 79.1*, HSF1 inhib 5.2, SMARCA2 act 0.6, MITF act 29.7 and HSF1 activator 13.7.
`CCN(CC)S(=O)(=O)c1ccc(NC(=O)CNC2CCCCC2)cc1` gave esBAF inh -5.2, HSF1 inhib -4.4, Wnt act -2.0, SMARCA2 act -3.8, MITF act 2.7 and HSF1 activator 1.2.
`O=c1[nH]c(CCl)nc2cc(-c3ccc(F)cc3)sc12` gave HSF1 inhib 17.5, Wnt act 26.2, SMARCA2 act 3.4, MITF act 1.6 and HSF1 activator 52.6*.
For COc1cccc2c(=O)c3ccccc3oc12 the results were esBAF inh 65.6*, HSF1 inhib 10.7, Wnt act 12.2, SMARCA2 act 6.9, MITF act inconclusive and HSF1 activator 8.4.
Screening O=C(Nc1ccc(F)c(Cl)c1)c1cc(C2CCCN(C(=O)CCc3ccccc3)C2)on1 (stereo unspecified) returned esBAF inh 46.9*, Wnt act 26.0 and SMARCA2 act -1.5.
`Cc1[nH]nc2c1C(c1ccco1)C(C#N)=C(N)O2` (stereo unspecified) gave esBAF inh -1.8, HSF1 inhib 7.6, Wnt act -1.7, SMARCA2 act 0.0, MITF act -9.1 and HSF1 activator -9.4.
C[C@@H]1CN([C@H](C)CO)S(=O)(=O)c2ccc(C3=CCCCC3)cc2O[C@@H]1CN(C)C(=O)C1CCC1 was read as esBAF inh 6.2.
Screening Cc1cccnc1Nc1nc(-c2ccc(F)cc2)cs1 returned esBAF inh inconclusive, HSF1 inhib 30.5, Wnt act -3.8, SMARCA2 act 6.4 and HSF1 activator 48.5.
Screening COc1ccc(-c2cc3ccc(OCC(C)=O)cc3oc2=O)cc1OC returned esBAF inh 46.7*, HSF1 inhib 24.3, Wnt act 22.6, SMARCA2 act 6.4, MITF act 91.8* and HSF1 activator 28.5.
Screening Cc1nc2ccc3nc(NC(=O)C4COc5ccccc5O4)sc3c2s1 (stereo unspecified) returned esBAF inh 12.2, HSF1 inhib 19.9, Wnt act 0.4, SMARCA2 act -2.8 and HSF1 activator 7.6.
COc1ccc(CN(C)C[C@@H]2Oc3ccc(NC(=O)c4ccncc4)cc3C(=O)N([C@@H](C)CO)C[C@H]2C)cc1 was read as esBAF inh 1.8.
For COc1cc(OC)c(C(=O)NCc2ccco2)cc1OC the results were esBAF inh -0.2, HSF1 inhib -3.2, Wnt act -1.2, SMARCA2 act -0.9 and HSF1 activator 2.7.
`Cc1ccc(/C=N/NC(=O)Cc2cccn2C)cc1` gave HSF1 inhib -9.1, Wnt act 12.2, SMARCA2 act 0.8, MITF act 27.9 and HSF1 activator 5.4.
For CCCCSc1nc(C)cc(SCC(=O)N/N=C/c2cccc(OC)c2O)n1 the results were esBAF inh -37.0, HSF1 inhib 41.9, Wnt act 0.2, SMARCA2 act -4.1, MITF act -49.3 and HSF1 activator 84.1*.
`CC(C)C#Cc1cnc2c(c1)C(=O)N([C@H](C)CO)C[C@@H](C)[C@@H](CN(C)Cc1cncnc1)O2` gave esBAF inh -11.3.
For O=C(NC1CCCCC1)[C@@H]1[C@@H](CO)[C@@H]2Cn3c(cccc3=O)[C@@H]2N1CCc1ccccc1 the results were esBAF inh 3.6.
For O=C(NC1CCCCCC1)c1cccs1 the results were esBAF inh 32.7, HSF1 inhib -0.3, SMARCA2 act -1.0, MITF act 19.8 and HSF1 activator 45.5.
`Cc1cc(=O)oc2cc(NS(=O)(=O)c3ccccc3)ccc12` gave HSF1 inhib -8.7, Wnt act 52.5*, SMARCA2 act 1.5 and HSF1 activator 10.5.
COc1ccc(O)c(-c2cc(-c3cccc(Br)c3)n[nH]2)c1 was read as esBAF inh 62.0*, HSF1 inhib 25.7, Wnt act 15.1, SMARCA2 act 4.2, MITF act 55.7 and HSF1 activator 33.5.
Screening C[C@@H]1CN([C@@H](C)CO)C(=O)c2cccc(NC(=O)c3ccncc3)c2O[C@@H]1CN(C)C(=O)Nc1ccccc1 returned esBAF inh -3.0.
CC(=Nc1ccc(C)cc1)c1sc2ccccc2c1O was read as HSF1 inhib 20.0, Wnt act 46.4*, SMARCA2 act 5.3, MITF act 26.6 and HSF1 activator 30.7.
C[C@H]1CN([C@@H](C)CO)C(=O)c2cc(NC(=O)Cn3cnnn3)ccc2O[C@@H]1CN(C)S(=O)(=O)c1cn(C)cn1 was read as esBAF inh -0.7.
COc1ccc(CNC(=O)c2ccc3ccccc3n2)cc1 was read as esBAF inh 82.5*, HSF1 inhib 9.5, Wnt act 1.3, SMARCA2 act 3.5 and HSF1 activator 21.6.
`C[C@H]1CCCCO[C@@H](CN(C)C(=O)CCCN(C)C)[C@@H](C)CN([C@@H](C)CO)C(=O)c2cc(NS(C)(=O)=O)ccc2O1` gave esBAF inh -0.1.
`Cc1ccc(NC(=O)c2ccc(F)cc2)nc1` gave HSF1 inhib 23.4, Wnt act 51.4*, SMARCA2 act 4.6, MITF act 61.1 and HSF1 activator 19.5.
For O=C(Cc1ccccc1)Nc1cc(Cl)ccc1Sc1ccccc1 the results were HSF1 inhib 29.4, SMARCA2 act -4.3, MITF act 14.6 and HSF1 activator 57.8*.
Screening O=C(C[C@@H]1C=C[C@@H](NC(=O)C2CCOCC2)[C@@H](CO)O1)NCC1CCCCC1 returned esBAF inh 1.0.
Screening Cc1ccc(-c2cc(C(=O)NC3CCCCC3)no2)cc1 returned esBAF inh 37.0, HSF1 inhib 3.0, Wnt act 8.9, SMARCA2 act 1.2, MITF act 114.2* and HSF1 activator -3.9.
Screening CC(C)NC(=O)N(C)C[C@H]1OCCCC[C@@H](C)Oc2ccc(NS(=O)(=O)c3ccc(F)cc3)cc2C(=O)N([C@H](C)CO)C[C@H]1C returned esBAF inh 1.1.
`COc1ccc(CNC(=O)c2cccc(N3CCCC3=O)c2)cc1` gave esBAF inh 0.1, HSF1 inhib -2.5, Wnt act -5.3, SMARCA2 act -3.4, MITF act -5.7 and HSF1 activator 16.2.
`CCCSc1nsc(NC(=O)CCC)n1` gave esBAF inh 28.0, HSF1 inhib 25.4, Wnt act 19.8, SMARCA2 act 4.0, MITF act 113.3* and HSF1 activator inconclusive.
Screening COc1ccc(NCc2nnc(SCC(=O)Nc3cc(C(F)(F)F)ccc3Cl)o2)cc1 returned esBAF inh -3.5, HSF1 inhib -59.7*, Wnt act 1.6, SMARCA2 act 0.9 and HSF1 activator -67.4.
For Cc1occc1C(=O)N/N=C/c1c[nH]c2ccccc12 the results were esBAF inh 50.0*, HSF1 inhib 38.8, Wnt act 1.4, MITF act 56.2 and HSF1 activator 37.0.

Screening results (PubChem)
